43 sequences from PMC7819943, “Rice protein-binding microarrays: a tool to detect cis-acting elements near promoter regions in rice” can be followed below.

The full ranking holds about 39,000 sequences; the median of “fluorescence intensity (a.u.)” is about 4,300, and the highest 2% start at about 39,000. The list comes from a sample in which the highest values are over-represented; it also holds similar and randomly drawn sequences.

For the assay, the target named is T1, OsSMF1 (Oryza sativa, UniProt Q6ZLB0 1-436).
T1 sequence: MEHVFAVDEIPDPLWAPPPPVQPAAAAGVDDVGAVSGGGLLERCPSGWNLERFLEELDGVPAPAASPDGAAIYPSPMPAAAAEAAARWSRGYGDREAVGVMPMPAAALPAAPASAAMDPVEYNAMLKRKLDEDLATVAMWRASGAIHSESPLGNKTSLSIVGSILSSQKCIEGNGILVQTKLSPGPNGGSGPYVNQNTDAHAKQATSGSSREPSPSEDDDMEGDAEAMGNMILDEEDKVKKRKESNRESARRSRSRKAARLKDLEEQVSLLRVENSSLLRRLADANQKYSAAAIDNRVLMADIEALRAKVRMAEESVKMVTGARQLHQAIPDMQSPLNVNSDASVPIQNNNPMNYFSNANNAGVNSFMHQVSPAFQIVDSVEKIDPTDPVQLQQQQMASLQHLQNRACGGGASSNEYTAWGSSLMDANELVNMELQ
Nature of the assay: protein-binding microarray (RPBM); PBS, 2% BSA, 51.3 ng/ul salmon testes DNA, 50 uM zinc acetate, 200 nM TF, 25 C, 1 h; high values mean tight binding. The settings on record: protein: recombinant; tags: N-terminal polyhistidine and DsRed monomer fusion (pET32a); chain copies: 2; label: CyDye5-dUTP incorporated in the synthesized complementary strand; 3' TTTTT single-stranded linker to array surface; dsDNA, one strand shown. In outline: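 The binding signal is fluorescence intensity per feature, in arbitrary units, read on an Axon 4000B scanner. Polyhistidine- and DsRed-tagged transcription factors (N-terminal fusions) from E. coli BL21-CodonPlus were purified on Ni–NTA and applied at 200 nM for 1 h at 25 °C to a double-stranded, BSA-blocked custom Agilent array in buffer with 50 µM zinc acetate.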
As for “CCAATTTGACGTGAAATGTTTAGATGATCTCTTGCCAGTACGGAGTCACCTAGTGCAG”, the binding signal is 3150 fluorescence intensity (a.u.). The figure for “TGGATATACATATGCCATGTCGATTTTGTGCCGAAGTGGACGGAGTCACCTAGTGCAG” is 3330 fluorescence intensity (a.u.).

Regarding “CCGAGTCAATACTGCCACGTAGCGCGCCACGTCAGCGAAACGGAGTCACCTAGTGCAG”, the binding signal was 26300 fluorescence intensity (a.u.). As to “TATGTGTTGACACCAAGGCTGACTCGGTTTTCGTCAAGGTCGGAGTCACCTAGTGCAG”, the binding signal is 6530 fluorescence intensity (a.u.).

As for “GGGCGGCGACGACGGTCACGGCGGACAAGGGCGGCGGCAACGGAGTCACCTAGTGCAG”, the binding signal was 3160 fluorescence intensity (a.u.). On to “ACATATAATTGCCACGTCAGCGCCACATCAATGCCACGTGCGGAGTCACCTAGTGCAG”, for which the binding signal is 26100 fluorescence intensity (a.u.).

As for “GCCACCCTCAGCCACTGGCCATCCGTGGGCCCCACCATCCCGGAGTCACCTAGTGCAG”, the binding signal is 22500 fluorescence intensity (a.u.).

“CTCCTCTCCTCTCTTCTCCACATCCACAAGAAATTTCGTACGGAGTCACCTAGTGCAG”: the binding signal was 3630 fluorescence intensity (a.u.). The figure for “CGAGGTGAGGCGGAGGGGAGGCAGAGGGGTAGAGGAGGGTCGGAGTCACCTAGTGCAG” is 5260 fluorescence intensity (a.u.); for “CCTCCTTTTCTTCTCCACGTATACAATCAGTCTAGTTGGACGGAGTCACCTAGTGCAG” it is 5040 fluorescence intensity (a.u.). The figure for “ATTGTTTAGTATTGCGTTATGTTATGTTACTTTTGATACACGGAGTCACCTAGTGCAG” is 14400 fluorescence intensity (a.u.); for “CCGTACTCATAAAGGAAGTCGTTTTGGACAGCATCACGGTCGGAGTCACCTAGTGCAG” it is 4170 fluorescence intensity (a.u.); for “AGAGCCCACCAGCTGCACCGGCGTGGCATCGTCCACTTGGCGGAGTCACCTAGTGCAG” it is 5060 fluorescence intensity (a.u.). The figure for “AAGGAAGTCGTTTTGGACAGCGACACAGTCTCTAAAACACCGGAGTCACCTAGTGCAG” is 58900 fluorescence intensity (a.u.); for “GTGATATTCTGTCTTCCTGTGATATCAGCACTGTTTTATGCGGAGTCACCTAGTGCAG” it is 3450 fluorescence intensity (a.u.).

For “ATTATAGGTCCAGCTAAGTTGGCCCTGGTATATATATTGGCGGAGTCACCTAGTGCAG”, the binding signal is 3980 fluorescence intensity (a.u.). The figure for “TAGTAGATAGCTTTGCTCTCTCTCTTCATTTAATATATTCCGGAGTCACCTAGTGCAG” is 4540 fluorescence intensity (a.u.); for “CCACCGCCGCCACACAGTCCGCTTCGGTTCCCCGTTTCCGCGGAGTCACCTAGTGCAG” it is 65500 fluorescence intensity (a.u.); for “GTTCTGTCTTAACCTGCTTTCATATTAATTGTTAAAGTTGCGGAGTCACCTAGTGCAG” it is 3280 fluorescence intensity (a.u.). The figure for “GCTATATATTTGTTGATCAGCTAGGCTGTCAGCAGTTTAGCGGAGTCACCTAGTGCAG” is 3650 fluorescence intensity (a.u.); for “TAAAGAAAGAAAAGACATTAATAAAGCAGCAAAGAAAAGACGGAGTCACCTAGTGCAG” it is 46000 fluorescence intensity (a.u.). The figure for “CTTACCATCTCCCCAAGCGGGAGAGTGGACGTCATAATTTCGGAGTCACCTAGTGCAG” is 45700 fluorescence intensity (a.u.).

For “TGACCTACTTGCACTTATAATTTATAGTATTATGATGTGTCGGAGTCACCTAGTGCAG”, the binding signal is 3290 fluorescence intensity (a.u.). The figure for “CCTCCTGCTCAGAGGCAGTTCGGTGACGAGCGGGTTGGAGCGGAGTCACCTAGTGCAG” is 24400 fluorescence intensity (a.u.); for “TGACATAGAGAGTGATCACAAGCGAAATATTTATTCGGAACGGAGTCACCTAGTGCAG” it is 48300 fluorescence intensity (a.u.); for “CGGCAACAGCGGTGACAACGTGACGACGGGTGACGAGGCGCGGAGTCACCTAGTGCAG” it is 5320 fluorescence intensity (a.u.). The figure for “AGCAGAGTGATCTCTGATGGTCACGGGCCGAGAAGGGAAGCGGAGTCACCTAGTGCAG” is 45700 fluorescence intensity (a.u.). The figure for “TCTCCCCAGATTTCCCCTTCCATTCCGCCTCCCGATCGCTCGGAGTCACCTAGTGCAG” is 43300 fluorescence intensity (a.u.).

Turning to “ATATATACTCCAAGCTCGGTGAGCCAGCATCACCACCAACCGGAGTCACCTAGTGCAG”, the binding signal was 3220 fluorescence intensity (a.u.).

As for “TCCAAAAGTTCTTGATGTGGCATGGTGGACATGAATTTGTCGGAGTCACCTAGTGCAG”, the binding signal is 5240 fluorescence intensity (a.u.). The figure for “TCTTTGGATATAAAGCAACTACAATTTCAAAGGTAACCAACGGAGTCACCTAGTGCAG” is 3460 fluorescence intensity (a.u.); for “GGTGTCACGTAAGCGCCACGTCAGCGAACCGCCCTCCAAACGGAGTCACCTAGTGCAG” it is 26600 fluorescence intensity (a.u.). The figure for “AGCCCGGCCCACCACGGGGTTTCCCTCTTCTCTAGGCCCGCGGAGTCACCTAGTGCAG” is 50600 fluorescence intensity (a.u.); for “TCGCTCGCTCGCCTGCCAAATCTGCATTGGTGCTAGGAGGCGGAGTCACCTAGTGCAG” it is 3730 fluorescence intensity (a.u.). The figure for “AGGACACGTAGCATTTCCTCCTCAAGCAAGAGGAGCAGTACGGAGTCACCTAGTGCAG” is 4000 fluorescence intensity (a.u.). Consider “TCCATGTATATTACATCATGGGGTTATGTAACATCACTGACGGAGTCACCTAGTGCAG”, for which the binding signal is 8280 fluorescence intensity (a.u.).

Consider “CAAGGAAGAATATGCCACCTCCACGGAGGCCGGCGGCGGCCGGAGTCACCTAGTGCAG”, for which the binding signal is 3710 fluorescence intensity (a.u.). Turning to “TGCGCCGATAGCTCCTGTCAACGTGTCACGCGCTGCGCCTCGGAGTCACCTAGTGCAG”, the binding signal was 8650 fluorescence intensity (a.u.). The figure for “GCCGTGGGAATGGCTGAGGATTAGTGCGCCACGTCAGCAACGGAGTCACCTAGTGCAG” is 37300 fluorescence intensity (a.u.); for “GTGCCTGACAATCCTACAGGTGAAATCAACCCCTTTCATCCGGAGTCACCTAGTGCAG” it is 40800 fluorescence intensity (a.u.).

As for “ATTTTGGTCAAATTTAAACTAATCTAAGTTTGACTAATTTCGGAGTCACCTAGTGCAG”, the binding signal was 8280 fluorescence intensity (a.u.).

With “GCGCTTGCGCCTGACCGCCGCGTGACGACATGTTGTCACCCGGAGTCACCTAGTGCAG”, the binding signal is 6800 fluorescence intensity (a.u.). The figure for “TTATTAAGCCTAATTAATCCATCATTAGTAAATATTTACTCGGAGTCACCTAGTGCAG” is 3780 fluorescence intensity (a.u.).
